Source: PubChem (several laboratories)
LRH-1 inv ag: suppresses constitutive activity of human LRH-1; HEK293T StAR-luciferase reporter, LRH-1 transfected, 24 h; inhibition, % at 3.6 µM; hit rate 0.13% among 360,000; AID 602396;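 active = inhibition above the mean inhibition of all tested compounds plus 3 SD, cut at about 73% in these data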;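 also: 0% = DMSO wells and 100% = reporter-only cells lacking LRH-1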
Target sequence (O00482 whole entry, looked up): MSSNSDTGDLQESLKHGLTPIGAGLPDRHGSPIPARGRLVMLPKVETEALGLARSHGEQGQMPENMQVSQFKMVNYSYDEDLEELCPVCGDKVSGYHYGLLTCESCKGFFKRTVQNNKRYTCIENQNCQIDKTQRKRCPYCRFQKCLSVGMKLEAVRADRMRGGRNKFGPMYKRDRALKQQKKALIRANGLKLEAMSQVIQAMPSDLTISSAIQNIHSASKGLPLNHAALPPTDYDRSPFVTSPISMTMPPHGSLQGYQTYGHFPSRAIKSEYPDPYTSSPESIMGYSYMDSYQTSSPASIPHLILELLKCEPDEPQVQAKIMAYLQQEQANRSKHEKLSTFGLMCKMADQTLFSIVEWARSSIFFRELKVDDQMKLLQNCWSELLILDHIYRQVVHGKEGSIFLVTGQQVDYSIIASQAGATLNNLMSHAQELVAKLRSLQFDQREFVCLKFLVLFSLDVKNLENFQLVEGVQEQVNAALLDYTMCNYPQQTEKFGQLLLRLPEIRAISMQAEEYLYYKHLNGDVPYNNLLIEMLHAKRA
Gli-Sufu antag: Gli-Sufu pathway antagonism; Sufu-KO-LIGHT fibroblasts, Gli luciferase reporter luminescence; inhibition, % at 5 µM; hit rate 0.74% among 340,000;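 active = inhibition above about 55%, limit read from the data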;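 also: 0% = DMSO-treated cells and 100% = wells with medium but no cells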
NCOA2 inhibitor: human SRC2 (NCOA2) inhibition. Q15596. HEK293 GAL4-SRC2 luciferase reporter, luminescence. inhibition, % at 9 µM. hit rate 0.17% among 370,000. AID 651957;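 active = inhibition above the mean inhibition of all tested compounds plus 3 SD, set per campaign, cut at about 52% in these data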;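 also: 0% = DMSO treated cells and 100% = cells given Gossypol at 36 µM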
SRC1 inh: inhibitors of human steroid receptor coactivator 1 (SRC1); hit rate 0.12% among 360,000; Q15788; inhibition, % at 3.6 µM; AID 588354; HEK293 GAL4-SRC1 luciferase reporter, luminescence;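 active = inhibition above the campaign mean plus 3 SD, with each screening campaign given its own cutoff, cut at about 60% in these data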;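 also: 0% = DMSO treated cells and 100% = gossypol at 36 µM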
NR2F2 inh: inhibitors of human COUP-TFII (NR2F2); P24468; HEK293T NGFI-A luciferase reporter, luminescence; inhibition, % at 8.6 µM; hit rate 0.7% among 370,000;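 active = inhibition above a per-plate cutoff, mean inhibition of test wells between control levels plus 3 SD, cut at about 38% in these data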;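 also: cells cotransfected with COUP-TFII expression vector driving the NGFI-A reporter; 0% = median of COUP-TF2 test wells and 100% = reporter-only cells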
NCOA3 inh: human NCOA3 inhibition; HEK293 GAL4-SRC3 luciferase reporter, luminescence; hit rate 0.17% among 360,000; Q9Y6Q9; inhibition, % at 3.6 µM;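 active = inhibition above a per-campaign cutoff, the mean of all compounds plus 3 SD, cut at about 60% in these data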;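 also: 0% = DMSO-treated cells and 100% = gossypol-treated cells at 36 µM; higher means less SRC3-driven luciferase light from the GAL4 reporter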
VP16 Luc counter: counter-screen for COUP-TFII antagonists: inhibitors of VP16 | shares compounds with NR2F2 inh | HEK293 Gal4-VP16 luciferase reporter, luminescence | inhibition, % at 8.5 µM | hit rate 25% among 2,500 | AID 687007; in the data active = inhibition above about 13%
NR2F2 inh conf: confirmation of human COUP-TFII (NR2F2) inhibitors. shares compounds with NR2F2 inh. HEK293 NGFI-A luciferase reporter, luminescence. inhibition, % at 8.5 µM. hit rate 45% among 2,500. AID 687008;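 active = mean inhibition over three repeats above a set limit taken from the earlier primary screen, cut at about 38% in these data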;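 also: 100% = cells given the luciferase reporter alone without the COUP-TF2 vector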
* = called active by the depositor; . = no result given. The list is not random: actives were taken first. Their share in the collection is about 1.3%.

SMILES	LRH-1 inv ag	Gli-Sufu antag	NCOA2 inhibitor	SRC1 inh	NR2F2 inh	NCOA3 inh	VP16 Luc counter	NR2F2 inh conf
O=C(C1CCCN1S(=O)(=O)c1cccc2ccccc12)N1CCN(c2ccccc2)CC1 (stereo not drawn)	.	.	8	.	12	.	.	.
O=C(COC(=O)c1ccc[nH]c1=O)Nc1ccc(N2CCCCC2)cc1	48	54	87*	51	86*	50	77*	71*
CCC(=O)N1CCN(c2ccnc3cc(Cl)ccc23)CC1	1	14	32	23	5	35	.	.
Cc1cc(NC(=O)C(C)C)ncc1NC(=O)c1ccccn1	-3	-10	-28	-29	-6	-5	.	.
Oc1ccc(Oc2ccc3c(C(F)(F)F)cc(C(F)(F)F)nc3n2)cc1	18	8	11	-3	49*	23	-12	37*
COc1ccc(N2CCN(C(=O)CSc3nnc4n3C(C)(C)Cc3ccccc3-4)CC2)cc1	5	14	-32	-13	-8	-4	.	.
COC(=O)[C@]12C[C@H](CC(=O)NCc3ccc(OC)c(OC)c3)C(=O)N(Cc3ccc4c(c3)OCO4)C1=C[C@H](COCc1ccccc1)O[C@@H]2C	.	.	1	.	-5	.	.	.
COc1ccc(C(=O)N2CCN(Cc3ccccc3C(F)(F)F)CC2)cc1	0	-1	11	-10	80*	-20	-1	6
CCc1cc(-c2nnn(CCC3COCCO3)c2CC)ccc1-c1cn(Cc2ccccc2)nn1 (stereo not drawn)	31	.	26	9	66*	-2	-19	34
C/C(=N\NC(=O)C1COc2ccccc2O1)c1ccc(C)o1 (stereo not drawn)	-13	5	6	-9	15	2	.	.
COc1ccc(-n2c(-c3ccccc3)cc3c2CCCC3=O)cc1	5	1	.	-20	.	2	.	.
CN1C(=O)C[C@@](C#N)(C(=O)NCCc2ccccc2)[C@H]1c1ccccc1	.	.	10	.	-18	.	.	.
C[n+]1c2n(c3ccccc31)N=C(c1cc(C(C)(C)C)c(O)c(C(C)(C)C)c1)CS2	79*	89*	9	7	81*	60	29*	87*
CCOC(=O)C1(Cc2ccc(Cl)cc2)CCN(C(C)Cc2ccc(O)c(OC)c2)CC1 (stereo not drawn)	17	72*	34	-11	53*	11	2	16
CC(C)(C)c1ccc(-n2ncc3c2CCCC3NC(=O)CCC2=NNC(=O)CC2)cc1 (stereo not drawn)	32	.	24	4	39*	19	-12	-1
CC1OC2CC(=O)OC2C2=C1C(=O)c1c(O)cccc1C2=O (stereo not drawn)	104*	.	95*	91*	107*	96*	97*	110*
C#CCN1CC(N(C)CCO)CS1(=O)=O (stereo not drawn)	.	.	-2	.	-8	.	.	.
CCOC(=O)c1cnc(-n2nc(C)cc2C)nc1NC1CCCCC1	19	82*	23	12	77*	5	-2	72*
CC(C)(C)c1ccc(CC(=O)N2CCC2(C)C(=O)Nc2ccc3[nH]ncc3c2)cc1 (stereo not drawn)	-23	.	19	0	-2	-2	.	.
c1ccc(Nc2nc(NCc3ccco3)c3ccccc3n2)cc1	-53	56*	30	-51	53*	-2	-14	26
S=C(NCc1ccccc1)Nc1cccc2cnccc12	26	65*	7	-13	57*	15	11	36
CC(=O)c1c(C)oc2ccc(N(C(C)=O)S(=O)(=O)c3ccc(F)cc3C)cc12	5	9	7	-3	8	16	.	.
CC1(C)CC(=O)N(CC(=O)N2CCN(c3cccc(Cl)c3Cl)CC2)c2ccccc2S1(=O)=O	.	.	17	.	10	.	.	.
COc1cc2c(cc1OC)C(c1ccc(-c3ccc(Cl)c(Cl)c3)o1)=NCC2	23	18	28	17	51*	31	9	46*
O=C(Nc1ccc(Oc2ccccc2)cc1)c1csc([C@H]2C[C@H](O)[C@@H](CO)O2)n1	44	.	17	11	77*	10	-4	61*
SMILES	LRH-1 inv ag	Gli-Sufu antag	NCOA2 inhibitor	SRC1 inh	NR2F2 inh	NCOA3 inh	VP16 Luc counter	NR2F2 inh conf
CC(C)N(Cc1nccn1C)C(=O)c1cc(COc2ccc3ncccc3c2)on1	21	21	-5	9	40*	7	-3	6
COc1cccc(NC(=O)CN(c2cccc(OC)c2)S(C)(=O)=O)c1	-9	4	-12	-3	-7	9	.	.
O=C(NCCc1ccccc1)c1ccc2c(c1)OCCCO2	78*	70*	88*	74*	88*	74*	72*	91*
Cc1nc2sc(C(N)=O)c(N)c2c2c1CCCC2	4	-20	39	42	51*	52	9	21
N#Cc1cc2nc(O)c(O)nc2cc1[N+](=O)[O-]	-2	-12	5	9	5	11	.	.
CCC(=O)Nc1ccc2c(c1)C(=O)N(C)[C@@H]1CC[C@@H](CC(=O)NCc3ccc(OC)cc3)O[C@H]1CO2	.	.	38	.	5	.	.	.
CCc1c(C)nc2ncnn2c1NCCc1ccc(Cl)cc1	27	48	33	-7	47*	33	1	18
COc1ccc(CCNC(=O)CCNC(=O)c2ccc([N+](=O)[O-])cc2)cc1	15	4	19	9	39*	4	4	3
CCCCN1CCN(C2=NC(=O)N(c3ccc(Br)cc3)C(=O)C2)CC1	.	.	3	.	5	.	.	.
Nc1nc(NCc2ccco2)nc(N2CCCC2)c1[N+](=O)[O-]	-14	10	-2	8	4	12	.	.
Cc1cccc(N=Nc2ccc(O)c3ncccc23)c1	-15	-2	-10	-5	3	-22	.	.
Cc1c(C)c2ccc(OCC(=O)Nc3ccccn3)c(C)c2oc1=O	76*	51	69*	74*	78*	81*	82*	98*
Cc1cc(N2CCN(C(=O)OC(C)(C)C)C[C@H]2C)ccc1N1CCS(=O)(=O)CC1	.	.	7	.	-2	.	.	.
COc1ccc(-c2c[n+](CC(=O)c3cccs3)c3n2CCC3)cc1	11	6	4	12	-4	6	.	.
Oc1ccc2ccccc2c1CN1CCCCC1	-9	23	-9	-19	45*	-5	-4	3
COc1cc2c(cc1OC)CSC1C(=O)N(C)C(SC2)C(=O)N1C	.	.	-13	.	1	.	.	.
COc1ccc([C@H](C#Cc2ccccc2)CC(=O)O)cc1OC1CCCC1	.	.	-35	.	1	.	.	.
